# Measured values published in PubChem BioAssay.
# Calls of active or inactive are those of the source. Unless noted, the rule behind the calls is not given here.
# Experiments:
# [1] = resazurin metabolic signal in HepG2 cells – cell-based, resazurin fluorescence, 24 h, PK04 Diversity Set, profiling panel (AID 1172); details: HepG2 viability, higher = more signal
# [2] = budding yeast growth changes without added modifier – OD600, strain BY4716, 24 h, basal condition, primary screen (AID 1173); details: S. cerevisiae BY4716 growth, OD600, 24 h; higher = more signal, called active from +8 up or from −8 down
# [3] = viability profiling in MM1S myeloma cells – cell-based, resazurin fluorescence, basal, 24 h, PK04 Diversity Set, profiling panel (AID 1174); details: higher = more signal, called active from +8 up or from −8 down;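 note: MM1S multiple myeloma cell line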
# [4] = molecular target: Dihydroorotate dehydrogenase (quinone), mitochondrial (Plasmodium falciparum (isolate 3D7)) (UniProt Q08210); experiment: inhibition of P. falciparum DHODH – biochemical, C-terminal His tag, absorbance 600 nm, primary screen (AID 1175); details: PfDHODH enzyme, DCIP absorbance 600 nm; higher = more signal, called active from +8 up or from −8 down;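 note: recombinant parasite enzyme with a five histidine tag at its C terminus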
# Chain of Dihydroorotate dehydrogenase (quinone), mitochondrial (Plasmodium falciparum (isolate 3D7)) (Q08210 whole entry, looked up): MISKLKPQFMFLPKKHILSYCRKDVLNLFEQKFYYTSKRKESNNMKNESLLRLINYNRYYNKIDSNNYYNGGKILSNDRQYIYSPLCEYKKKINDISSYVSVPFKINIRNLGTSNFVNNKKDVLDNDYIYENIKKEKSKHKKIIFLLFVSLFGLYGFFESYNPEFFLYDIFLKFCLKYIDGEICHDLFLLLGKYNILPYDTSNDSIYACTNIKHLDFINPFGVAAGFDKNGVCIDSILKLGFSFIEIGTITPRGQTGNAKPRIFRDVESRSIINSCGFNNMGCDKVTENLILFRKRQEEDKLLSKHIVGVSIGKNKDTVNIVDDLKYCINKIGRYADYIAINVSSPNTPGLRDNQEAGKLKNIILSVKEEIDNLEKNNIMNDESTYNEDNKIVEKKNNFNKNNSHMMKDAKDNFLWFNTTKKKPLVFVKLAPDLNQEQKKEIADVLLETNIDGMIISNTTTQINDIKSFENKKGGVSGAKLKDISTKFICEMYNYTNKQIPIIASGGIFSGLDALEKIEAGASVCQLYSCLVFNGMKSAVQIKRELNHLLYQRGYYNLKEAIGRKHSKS
# [5] = inhibition of PAO1 biofilm formation – strain PAO1, LB-PBS medium, absorbance 600 nm, primary screen (AID 1176); details: P. aeruginosa PAO1 growth/biofilm, A600, 12 h; higher = more signal
# [6] = growth modulation of vineyard yeast isolate – strain RM11-1a, OD600, basal, 24 h, primary screen (AID 1177);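 note: cultures grown under basal conditions with no added stressor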; details: S. cerevisiae RM11-1a growth, OD600, 24 h; higher = more signal, called active from +8 up or from −8 down
# [7] = growth of efflux-deficient E. coli DRC39 – strain DRC39, OD650, 24 h, E. coli filamentation inducers, primary screen (AID 1178);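 note: growth measured as culture turbidity by optical density at 650 nm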; details: E. coli DRC39 acrAB, higher = more signal, called active from +8 up or from −8 down
# [8] = growth of efflux-deficient E. coli DRC39 – strain DRC39, OD650, 48 h, E. coli filamentation inducers, primary screen (AID 1179);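 note: screen aims at cell division blockers that make cells filament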; details: E. coli DRC39 delta-acrAB growth, higher = more signal, called active from +8 up or from −8 down
# [9] = viability profiling in RPMI8226 myeloma cells – cell-based, resazurin fluorescence, basal, 24 h, PK04 Diversity Set, profiling panel (AID 1180); details: higher = more signal;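 note: RPMI8826 multiple myeloma cell line at 5000 cells per well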
# [10] = molecular target: E3 ubiquitin-protein ligase XIAP (Homo sapiens) (UniProt P98170); experiment: small molecules binding XIAP protein – biophysical, small-molecule microarray, fluorescence 635 nm, primary screen (AID 1181); details: higher = more signal;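 note: score merges 667 nm emission and signal to noise over triplicate slides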
# Chain of E3 ubiquitin-protein ligase XIAP (Homo sapiens) (P98170 whole entry, looked up, the tested form may be a part): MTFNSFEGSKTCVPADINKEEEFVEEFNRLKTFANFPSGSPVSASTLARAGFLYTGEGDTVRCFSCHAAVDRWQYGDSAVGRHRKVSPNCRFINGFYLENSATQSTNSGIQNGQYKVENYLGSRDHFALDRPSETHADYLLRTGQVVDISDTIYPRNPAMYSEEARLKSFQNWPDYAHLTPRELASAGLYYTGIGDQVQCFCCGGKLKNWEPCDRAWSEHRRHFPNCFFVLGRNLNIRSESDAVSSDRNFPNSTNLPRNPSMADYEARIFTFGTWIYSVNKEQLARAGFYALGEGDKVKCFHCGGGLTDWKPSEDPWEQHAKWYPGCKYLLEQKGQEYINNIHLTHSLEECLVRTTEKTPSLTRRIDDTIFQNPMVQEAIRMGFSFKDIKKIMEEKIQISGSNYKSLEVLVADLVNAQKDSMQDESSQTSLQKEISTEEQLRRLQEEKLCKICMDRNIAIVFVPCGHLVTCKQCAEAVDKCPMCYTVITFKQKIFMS
# [11] = test system: XIP peptide (Xip251-270) binding; experiment: XIP fragment 251-270 binding compounds – biochemical, small-molecule microarray, fluorescence 635/667 nm, 0.1 µg/mL protein, primary screen (AID 1182); details: fluorescent protein binding, 635 nm, higher = more signal, called active from +8 up or from −8 down
# XIP peptide (Xip251-270) = experiment: compounds binding XIP fragment 251-270 – biochemical, small-molecule microarray, fluorescence 635/667 nm, 0.5 µg/mL protein, primary screen (AID 1183); details: fluorescence 635 nm, higher = more signal
# [12] = blood-stage malaria parasite viability loss – strain 3D7, DAPI fluorescence, 100 nL, primary screen (AID 1184);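 note: parasites grown inside human red blood cells in medium with human serum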; details: P. falciparum 3D7 growth, 3 d, higher = more signal
# [13] = molecular target: Homeobox protein Hox-A13 (Mus musculus) (UniProt Q62424); experiment: disruptors of Hoxa13 oligonucleotide interaction – biochemical, fluorescence polarization, labeled oligonucleotide, primary screen (AID 1185); details: Hoxa13:DNA binding, 15 min, higher = more signal, called active from +8 up or from −8 down
# Chain of Homeobox protein Hox-A13 (Mus musculus) (Q62424 whole entry, looked up): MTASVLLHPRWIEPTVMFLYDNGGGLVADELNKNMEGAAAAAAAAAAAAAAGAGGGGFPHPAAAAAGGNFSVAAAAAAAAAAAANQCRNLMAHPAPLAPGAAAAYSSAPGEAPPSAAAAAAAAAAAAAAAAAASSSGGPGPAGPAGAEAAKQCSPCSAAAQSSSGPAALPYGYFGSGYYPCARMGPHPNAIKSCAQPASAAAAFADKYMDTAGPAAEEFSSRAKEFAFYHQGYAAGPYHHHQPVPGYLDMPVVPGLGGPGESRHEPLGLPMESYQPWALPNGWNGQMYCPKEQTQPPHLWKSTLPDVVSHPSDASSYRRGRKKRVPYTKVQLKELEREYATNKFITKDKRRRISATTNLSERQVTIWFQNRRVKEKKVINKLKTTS
# [14] = blockers of DNA damage checkpoint Chk1 activation – imaging, HeLa, hydroxyurea, phospho-Chk1 antibody, percent positive cells, primary screen (AID 1186); details: hydroxyurea-induced phospho-Chk1 immunofluorescence imaging, higher = more signal
# [15] = blockers of DNA damage checkpoint Chk1 activation – imaging, HeLa, hydroxyurea, phospho-Chk1 nuclear intensity, primary screen (AID 1187); details: hydroxyurea-induced phospho-Chk1 immunofluorescence imaging, higher = more signal
Structure (SMILES),z-score [1],z-score [2],z-score [3],composite z-score [4],z-score [5],z-score [6],z-score [7],z-score [8],z-score [9],composite z-score [10],composite z-score [11],composite z-score (XIP peptide (Xip251-270)),z-score [12],z-score [13],z-score [14],z-score [15]
Cc1ccc(S[C@]2(C(=O)NCCN3CCOCC3)CC(=O)N(Cc3ccccc3C(F)(F)F)[C@@H]2c2ccc(CO)cc2I)cc1,0.628,-3.34 (inactive),-2.71 (inactive),-0.323 (inactive),0.875 (inactive),-1.57 (inactive),0.142 (inactive),0.0559 (inactive),-2.22,-0.17,0.109 (inactive),0.895,-0.701,-3.32 (inactive),0.354 (inactive),0.873 (inactive)
[N-]=[N+]=NCc1ccccc1C[C@@]1(C(=O)N2CCCCC2)N=C(c2ccc(OCCCO)cc2)O[C@@H]1c1ccccc1N=[N+]=[N-],0.226,0.146 (inactive),-0.964 (inactive),0.42 (inactive),0.509 (inactive),1.41 (inactive),0.878 (inactive),-0.0021 (inactive),-0.892,0.0694,1.25 (inactive),0.386,-2.24,-1.84 (inactive),-0.298 (inactive),0.246 (inactive)
CN(C)CCCNC(=O)[C@@H]1c2ccccc2C(=O)N(CC23CC4CC(CC(C4)C2)C3)[C@H]1c1ccc(CO)cc1,-0.701,-3.33 (inactive),-0.809 (inactive),-0.184 (inactive),0.0435 (inactive),0.28 (inactive),0.309 (inactive),0.401 (inactive),-0.692,0.0973,1.18 (inactive),0.824,-2.18,3.41 (inactive),0.595 (inactive),1.05 (inactive)
CC(C)CN1C(=O)[C@@]2(Cc3ccccc31)c1ccccc1C(=O)N(Cc1ccccc1C(F)(F)F)[C@H]2c1ccc(CO)cc1,0.869,-1.94 (inactive),-0.696 (inactive),-4.83 (inactive),-0.103 (inactive),-2.06 (inactive),0.897 (inactive),1.72 (inactive),0.478,0.661,-0.334 (inactive),-0.0449,-0.141,0.0026 (inactive),-0.417 (inactive),-0.408 (inactive)
CC(C)C(=C=CC[C@@H](O)c1ccccc1OCCO)C[C@@H](O)COCc1ccccc1,0.669,-15.5 (active),0.304 (inactive),-5.41 (inactive),0.354 (inactive),-4.06 (inactive),2.28 (inactive),1.51 (inactive),0.424,0.109,0.493 (inactive),0.401,-1.47,-4.7 (inactive),-0.476 (inactive),1.12 (inactive)
CC(C)(C)OC(=O)CC[C@]1(C(=O)NCCN2CCOCC2)N=C(c2ccc(OCCCO)cc2)O[C@H]1c1ccccc1,-0.385,0.26 (inactive),0.0457 (inactive),-1.63 (inactive),-0.347 (inactive),0.574 (inactive),-0.0656 (inactive),-0.448 (inactive),0.13,-0.031,0.471 (inactive),0.598,0.207,-4.62 (inactive),-0.103 (inactive),0.201 (inactive)
C=CC[C@@H](OC(=O)Nc1ccc(OC)cc1)c1ccc(OCCO)cc1,-0.197,-3.85 (inactive),-0.561 (inactive),0.251 (inactive),0.438 (inactive),-0.373 (inactive),0.411 (inactive),-0.103 (inactive),-0.365,0.206,0.456 (inactive),-0.543,0.663,-5.86 (inactive),-0.867 (inactive),-0.431 (inactive)
C=CCOC(=O)[C@@H]1[C@H]2C(=O)O[C@H](c3ccccc3)[C@H](c3ccccc3)N2[C@H](c2ccc(OCCOC(=O)[C@H]3C[C@H]4C(=O)N[C@@H](CCCCNC(C)=O)C(=O)N4[C@H]3c3cccc(OCCO)c3)cc2)[C@@]12C(=O)Nc1ccc(I)cc12,-0.299,1.39 (inactive),-0.565 (inactive),-0.406 (inactive),4.17 (inactive),2 (inactive),-0.115 (inactive),0.228 (inactive),-0.354,0.0073,1.09 (inactive),0.822,-1.64,1 (inactive),-0.398 (inactive),-0.929 (inactive)
C=C[C@@H](C)[C@H](OC(=O)Nc1ccc(SC)cc1)c1ccc(OCCO)cc1,0.571,-3.42 (inactive),-0.0261 (inactive),-1.16 (inactive),0.638 (inactive),0.0728 (inactive),-0.217 (inactive),0.511 (inactive),0.152,-0.111,0.263 (inactive),-0.0795,-0.005,-4.89 (inactive),-0.405 (inactive),0.433 (inactive)
